# From paper PMC7862700, “An all-to-all approach to the identification of sequence-specific readers for epigenetic DNA modifications on cytosine”
# Columns and labels:
# Experiment in all cases: DAPPL (digital affinity profiling via proximity ligation, sequencing); 10 mM Tris-HCl pH 7.5, 50 mM NaCl, 1 mM DTT, 4% glycerol, room temperature, 30 min; GST-TFs on glutathione beads, 16-mer random dsDNA library, 0.1% formaldehyde crosslink after washing; high values mean tight binding
# FLI1 = molecular target: T1, FLI1 (Homo sapiens, UniProt Q01543 1-452); details: protein: recombinant; tags: N-terminal GST; dsDNA, one strand shown
# T1 sequence: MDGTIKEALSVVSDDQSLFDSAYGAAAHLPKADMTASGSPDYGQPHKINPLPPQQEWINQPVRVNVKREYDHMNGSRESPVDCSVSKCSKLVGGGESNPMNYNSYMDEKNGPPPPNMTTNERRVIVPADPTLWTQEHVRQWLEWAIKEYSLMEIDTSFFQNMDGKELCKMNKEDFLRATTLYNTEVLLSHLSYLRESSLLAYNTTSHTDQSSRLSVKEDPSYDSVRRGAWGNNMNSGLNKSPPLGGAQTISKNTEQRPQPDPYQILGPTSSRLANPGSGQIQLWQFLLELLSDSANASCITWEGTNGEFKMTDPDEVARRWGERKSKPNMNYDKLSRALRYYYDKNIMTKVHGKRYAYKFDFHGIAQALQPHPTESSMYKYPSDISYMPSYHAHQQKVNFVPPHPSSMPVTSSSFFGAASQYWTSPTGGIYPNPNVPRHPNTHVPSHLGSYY
# Outline: (§1)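 Sequencing on an Illumina NextSeq500 followed washing, crosslinking with 0.1% formaldehyde, proximity ligation (BsaI/T4 ligase, 1 h, 37 °C) and PCR amplification of pools that had been incubated for 30 min at room temperature with 200 nmole of a random double-stranded 16-mer DNA library in Tris/NaCl/DTT/glycerol buffer. Each pool held DNA-barcoded human transcription factors, expressed in yeast as GST fusions and captured on glutathione beads, plus a tag-only sample. Binding signal is a hexamer's read frequency for a factor divided by its frequency in the tag-only sample.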
# ELK1 = molecular target: T2, ELK1 (Homo sapiens, UniProt P19419 1-428); details: protein: recombinant; tags: N-terminal GST; dsDNA, one strand shown
# T2 sequence: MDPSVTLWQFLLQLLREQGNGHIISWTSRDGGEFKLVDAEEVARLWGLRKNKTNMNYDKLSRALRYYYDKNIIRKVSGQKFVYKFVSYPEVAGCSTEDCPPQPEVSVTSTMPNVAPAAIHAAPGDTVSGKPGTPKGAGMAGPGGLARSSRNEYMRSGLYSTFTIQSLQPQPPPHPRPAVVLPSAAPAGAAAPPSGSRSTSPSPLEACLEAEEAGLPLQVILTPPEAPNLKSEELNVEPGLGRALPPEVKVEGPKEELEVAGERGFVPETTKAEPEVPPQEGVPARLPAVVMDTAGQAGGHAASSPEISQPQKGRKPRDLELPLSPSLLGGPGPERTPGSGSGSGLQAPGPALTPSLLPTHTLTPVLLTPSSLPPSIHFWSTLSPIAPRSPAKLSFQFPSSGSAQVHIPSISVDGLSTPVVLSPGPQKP
# Outline: as §1
# GABPA = molecular target: T3, GABPA (Homo sapiens, UniProt Q06546 1-454); details: protein: recombinant; tags: N-terminal GST; dsDNA, one strand shown
# T3 sequence: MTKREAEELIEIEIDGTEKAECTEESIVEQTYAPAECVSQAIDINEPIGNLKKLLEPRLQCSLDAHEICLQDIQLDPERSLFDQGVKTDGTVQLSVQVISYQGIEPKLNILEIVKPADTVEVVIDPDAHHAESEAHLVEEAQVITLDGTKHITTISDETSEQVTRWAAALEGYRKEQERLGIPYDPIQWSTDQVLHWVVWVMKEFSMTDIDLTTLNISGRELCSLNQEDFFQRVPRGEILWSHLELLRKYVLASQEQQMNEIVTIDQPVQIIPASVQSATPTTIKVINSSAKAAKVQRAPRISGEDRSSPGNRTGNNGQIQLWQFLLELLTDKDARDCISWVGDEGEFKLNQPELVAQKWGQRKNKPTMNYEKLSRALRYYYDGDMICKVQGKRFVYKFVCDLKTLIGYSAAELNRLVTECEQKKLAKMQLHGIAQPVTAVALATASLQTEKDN
# Outline: as §1
# ERG = molecular target: T4, ERG (Homo sapiens, UniProt P11308 1-479); details: protein: recombinant; tags: N-terminal GST; dsDNA, one strand shown
# T4 sequence: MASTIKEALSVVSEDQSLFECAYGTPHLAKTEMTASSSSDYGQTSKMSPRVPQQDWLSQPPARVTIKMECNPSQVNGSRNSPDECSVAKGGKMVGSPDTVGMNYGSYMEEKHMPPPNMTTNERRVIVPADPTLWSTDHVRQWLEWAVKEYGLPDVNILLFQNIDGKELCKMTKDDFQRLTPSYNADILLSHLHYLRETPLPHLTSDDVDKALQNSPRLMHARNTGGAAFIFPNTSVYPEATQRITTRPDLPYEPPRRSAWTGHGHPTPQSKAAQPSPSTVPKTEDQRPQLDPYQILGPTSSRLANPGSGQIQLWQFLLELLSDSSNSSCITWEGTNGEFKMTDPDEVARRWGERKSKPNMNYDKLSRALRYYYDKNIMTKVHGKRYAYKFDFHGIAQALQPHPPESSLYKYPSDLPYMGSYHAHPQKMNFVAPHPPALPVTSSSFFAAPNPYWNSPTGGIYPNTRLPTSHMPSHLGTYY
# Outline: as §1
# ELF1 = ELF1 (Homo sapiens, UniProt P32519 1-619); details: protein: recombinant; tags: N-terminal GST; dsDNA, one strand shown
# Outline: as §1
# EHF = molecular target: T5, EHF (Homo sapiens, UniProt Q9NZC4 1-300); details: protein: recombinant; tags: N-terminal GST; dsDNA, one strand shown
# T5 sequence: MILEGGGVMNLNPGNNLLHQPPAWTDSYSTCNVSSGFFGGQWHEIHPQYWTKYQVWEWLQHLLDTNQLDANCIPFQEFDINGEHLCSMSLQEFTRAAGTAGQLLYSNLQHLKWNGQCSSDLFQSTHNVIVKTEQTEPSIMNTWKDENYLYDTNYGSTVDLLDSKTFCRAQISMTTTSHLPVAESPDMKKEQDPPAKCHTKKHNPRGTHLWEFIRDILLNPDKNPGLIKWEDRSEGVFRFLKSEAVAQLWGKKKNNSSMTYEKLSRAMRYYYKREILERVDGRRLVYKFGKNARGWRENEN
# Outline: as §1
# SPI1 = SPI1 (Homo sapiens, UniProt P17947 1-270); details: protein: recombinant; tags: N-terminal GST; dsDNA, one strand shown
# Outline: as §1
# SPIB = SPIB (Homo sapiens, UniProt Q01892 1-262); details: protein: recombinant; tags: N-terminal GST; dsDNA, one strand shown
# Outline: as §1
# ELK3 = molecular target: T6, ELK3 (Homo sapiens, UniProt P41970 1-407); details: protein: recombinant; tags: N-terminal GST; dsDNA, one strand shown
# T6 sequence: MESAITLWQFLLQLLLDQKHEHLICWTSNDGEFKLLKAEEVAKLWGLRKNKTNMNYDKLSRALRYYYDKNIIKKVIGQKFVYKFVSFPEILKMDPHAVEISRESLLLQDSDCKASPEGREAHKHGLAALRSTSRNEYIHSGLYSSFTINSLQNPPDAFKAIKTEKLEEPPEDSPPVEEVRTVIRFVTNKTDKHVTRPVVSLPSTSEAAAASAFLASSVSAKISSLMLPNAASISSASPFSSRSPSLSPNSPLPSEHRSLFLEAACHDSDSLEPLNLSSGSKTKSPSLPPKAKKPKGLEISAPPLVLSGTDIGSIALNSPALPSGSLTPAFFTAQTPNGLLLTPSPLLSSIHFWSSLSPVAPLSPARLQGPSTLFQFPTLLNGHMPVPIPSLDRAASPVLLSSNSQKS
# Outline: as §1
# FEV = molecular target: T7, FEV (Homo sapiens, UniProt Q99581 1-238); details: protein: recombinant; tags: N-terminal GST; dsDNA, one strand shown
# T7 sequence: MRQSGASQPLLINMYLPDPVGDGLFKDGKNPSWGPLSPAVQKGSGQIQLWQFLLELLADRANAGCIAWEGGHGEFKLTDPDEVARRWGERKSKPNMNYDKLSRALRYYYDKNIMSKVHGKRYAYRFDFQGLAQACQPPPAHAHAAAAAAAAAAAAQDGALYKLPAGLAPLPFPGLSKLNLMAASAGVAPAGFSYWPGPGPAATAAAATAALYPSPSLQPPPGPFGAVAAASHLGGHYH
# Outline: as §1
# ETV5 = ETV5 (Homo sapiens, UniProt P41161 1-510); details: protein: recombinant; tags: N-terminal GST; dsDNA, one strand shown
# Outline: as §1
# HSF1 = HSF1 (Homo sapiens, UniProt Q00613 1-529); details: protein: recombinant; tags: N-terminal GST; chain copies: 3; dsDNA, one strand shown
# Outline: as §1
# SPIC = molecular target: T8, SPIC (Homo sapiens, UniProt Q8N5J4 1-248); details: protein: recombinant; tags: N-terminal GST; dsDNA, one strand shown
# T8 sequence: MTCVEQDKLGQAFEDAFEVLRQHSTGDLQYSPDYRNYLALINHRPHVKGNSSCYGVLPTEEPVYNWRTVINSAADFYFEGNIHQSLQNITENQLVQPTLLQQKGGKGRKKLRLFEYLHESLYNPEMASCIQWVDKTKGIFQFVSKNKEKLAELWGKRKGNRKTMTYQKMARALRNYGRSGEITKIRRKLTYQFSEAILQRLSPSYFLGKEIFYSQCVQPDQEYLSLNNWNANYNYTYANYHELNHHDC
# Outline: as §1
# ELF4 = ELF4 (Homo sapiens, UniProt Q99607 1-663); details: protein: recombinant; tags: N-terminal GST; dsDNA, one strand shown
# Outline: as §1
# ELK4 = molecular target: T9, ELK4 (Homo sapiens, UniProt P28324-2 1-405); details: protein: recombinant; tags: N-terminal GST; dsDNA, one strand shown
# T9 sequence: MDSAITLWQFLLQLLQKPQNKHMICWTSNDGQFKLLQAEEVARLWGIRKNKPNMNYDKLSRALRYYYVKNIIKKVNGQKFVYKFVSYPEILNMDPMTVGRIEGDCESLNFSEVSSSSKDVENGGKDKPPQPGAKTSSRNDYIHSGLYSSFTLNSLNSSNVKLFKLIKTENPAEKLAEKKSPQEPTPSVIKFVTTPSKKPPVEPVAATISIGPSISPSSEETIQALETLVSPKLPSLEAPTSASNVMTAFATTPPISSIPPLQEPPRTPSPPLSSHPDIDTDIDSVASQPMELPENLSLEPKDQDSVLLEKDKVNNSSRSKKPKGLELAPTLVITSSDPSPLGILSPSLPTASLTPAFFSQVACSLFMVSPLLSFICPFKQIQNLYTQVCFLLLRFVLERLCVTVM
# Outline: as §1
# ETV2 = molecular target: T10, ETV2 (Homo sapiens, UniProt O00321 1-342); details: protein: recombinant; tags: N-terminal GST; dsDNA, one strand shown
# T10 sequence: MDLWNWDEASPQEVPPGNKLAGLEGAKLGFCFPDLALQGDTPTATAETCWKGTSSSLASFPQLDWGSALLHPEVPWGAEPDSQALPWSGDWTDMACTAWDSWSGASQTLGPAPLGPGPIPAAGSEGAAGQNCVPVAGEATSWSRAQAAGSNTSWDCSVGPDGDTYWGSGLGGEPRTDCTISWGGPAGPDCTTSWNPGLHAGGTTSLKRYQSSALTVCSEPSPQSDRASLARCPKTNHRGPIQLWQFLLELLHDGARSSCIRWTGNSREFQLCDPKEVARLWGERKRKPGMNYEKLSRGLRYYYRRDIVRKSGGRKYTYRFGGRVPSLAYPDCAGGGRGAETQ
# Outline: as §1
# ELF3 = molecular target: T11, ELF3 (Homo sapiens, UniProt P78545 1-371); details: protein: recombinant; tags: N-terminal GST; dsDNA, one strand shown
# T11 sequence: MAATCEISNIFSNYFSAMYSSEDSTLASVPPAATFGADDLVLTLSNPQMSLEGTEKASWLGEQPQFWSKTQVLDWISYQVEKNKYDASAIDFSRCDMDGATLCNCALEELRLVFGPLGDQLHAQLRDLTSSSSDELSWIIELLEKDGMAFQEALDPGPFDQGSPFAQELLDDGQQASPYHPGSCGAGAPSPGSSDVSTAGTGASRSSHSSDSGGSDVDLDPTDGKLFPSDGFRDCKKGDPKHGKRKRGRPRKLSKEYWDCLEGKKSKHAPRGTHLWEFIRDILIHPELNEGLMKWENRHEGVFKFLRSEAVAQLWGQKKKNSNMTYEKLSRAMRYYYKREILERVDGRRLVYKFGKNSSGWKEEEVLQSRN
# Outline: as §1
# CRX = CRX (Homo sapiens, UniProt O43186 1-299); details: protein: recombinant; tags: N-terminal GST; dsDNA, one strand shown
# Outline: as §1
# ETV1 = ETV1 (Homo sapiens, UniProt P50549 1-477); details: protein: recombinant; tags: N-terminal GST; dsDNA, one strand shown
# Outline: as §1
# CRX, sequence (O43186 whole entry): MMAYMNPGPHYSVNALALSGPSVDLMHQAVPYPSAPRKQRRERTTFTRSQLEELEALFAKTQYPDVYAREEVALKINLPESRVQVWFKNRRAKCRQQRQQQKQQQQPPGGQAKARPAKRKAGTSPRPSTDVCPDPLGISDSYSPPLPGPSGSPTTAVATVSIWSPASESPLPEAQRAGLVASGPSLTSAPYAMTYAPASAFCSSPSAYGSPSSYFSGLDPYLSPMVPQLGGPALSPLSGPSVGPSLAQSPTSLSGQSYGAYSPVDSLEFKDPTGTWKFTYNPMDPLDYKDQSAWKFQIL
# SPIB, sequence (Q01892 whole entry): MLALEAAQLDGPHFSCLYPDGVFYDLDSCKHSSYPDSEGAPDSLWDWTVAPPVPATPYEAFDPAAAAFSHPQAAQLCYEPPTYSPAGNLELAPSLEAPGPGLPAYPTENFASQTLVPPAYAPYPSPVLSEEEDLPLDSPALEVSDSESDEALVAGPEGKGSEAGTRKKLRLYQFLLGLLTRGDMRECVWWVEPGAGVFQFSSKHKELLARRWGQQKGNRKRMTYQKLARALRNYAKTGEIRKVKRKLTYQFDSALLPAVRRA
# ETV1, sequence (P50549 whole entry): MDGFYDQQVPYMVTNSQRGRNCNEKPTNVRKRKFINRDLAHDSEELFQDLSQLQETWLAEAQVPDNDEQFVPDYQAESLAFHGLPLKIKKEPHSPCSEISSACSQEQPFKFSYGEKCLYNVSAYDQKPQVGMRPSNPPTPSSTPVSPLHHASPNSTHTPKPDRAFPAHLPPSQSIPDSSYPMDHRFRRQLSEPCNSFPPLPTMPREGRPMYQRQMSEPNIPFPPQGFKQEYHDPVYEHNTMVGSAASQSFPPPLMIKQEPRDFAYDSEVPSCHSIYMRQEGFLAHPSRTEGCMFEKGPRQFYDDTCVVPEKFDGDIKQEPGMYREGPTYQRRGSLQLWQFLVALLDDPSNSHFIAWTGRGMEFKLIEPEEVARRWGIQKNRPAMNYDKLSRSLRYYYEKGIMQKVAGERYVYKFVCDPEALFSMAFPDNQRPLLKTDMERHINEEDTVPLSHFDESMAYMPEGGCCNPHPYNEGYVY
# ELF4, sequence (Q99607 whole entry): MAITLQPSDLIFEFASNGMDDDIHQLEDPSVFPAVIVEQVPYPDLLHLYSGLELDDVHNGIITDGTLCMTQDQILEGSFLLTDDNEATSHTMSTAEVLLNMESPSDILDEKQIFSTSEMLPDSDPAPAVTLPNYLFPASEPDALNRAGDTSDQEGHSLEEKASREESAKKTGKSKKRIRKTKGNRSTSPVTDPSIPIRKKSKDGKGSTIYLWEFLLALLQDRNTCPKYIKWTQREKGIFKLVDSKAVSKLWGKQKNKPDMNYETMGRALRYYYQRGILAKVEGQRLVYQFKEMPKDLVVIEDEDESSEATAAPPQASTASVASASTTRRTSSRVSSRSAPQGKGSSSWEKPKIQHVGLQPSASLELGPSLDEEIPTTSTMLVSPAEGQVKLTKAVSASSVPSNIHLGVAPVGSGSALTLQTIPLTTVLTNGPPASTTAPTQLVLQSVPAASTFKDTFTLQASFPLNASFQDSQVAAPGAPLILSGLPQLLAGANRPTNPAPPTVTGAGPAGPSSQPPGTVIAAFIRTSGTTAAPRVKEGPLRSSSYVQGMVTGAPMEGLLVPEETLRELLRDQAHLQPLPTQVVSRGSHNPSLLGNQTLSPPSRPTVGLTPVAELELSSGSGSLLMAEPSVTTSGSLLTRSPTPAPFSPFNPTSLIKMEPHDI
# ELF1, sequence (P32519 whole entry): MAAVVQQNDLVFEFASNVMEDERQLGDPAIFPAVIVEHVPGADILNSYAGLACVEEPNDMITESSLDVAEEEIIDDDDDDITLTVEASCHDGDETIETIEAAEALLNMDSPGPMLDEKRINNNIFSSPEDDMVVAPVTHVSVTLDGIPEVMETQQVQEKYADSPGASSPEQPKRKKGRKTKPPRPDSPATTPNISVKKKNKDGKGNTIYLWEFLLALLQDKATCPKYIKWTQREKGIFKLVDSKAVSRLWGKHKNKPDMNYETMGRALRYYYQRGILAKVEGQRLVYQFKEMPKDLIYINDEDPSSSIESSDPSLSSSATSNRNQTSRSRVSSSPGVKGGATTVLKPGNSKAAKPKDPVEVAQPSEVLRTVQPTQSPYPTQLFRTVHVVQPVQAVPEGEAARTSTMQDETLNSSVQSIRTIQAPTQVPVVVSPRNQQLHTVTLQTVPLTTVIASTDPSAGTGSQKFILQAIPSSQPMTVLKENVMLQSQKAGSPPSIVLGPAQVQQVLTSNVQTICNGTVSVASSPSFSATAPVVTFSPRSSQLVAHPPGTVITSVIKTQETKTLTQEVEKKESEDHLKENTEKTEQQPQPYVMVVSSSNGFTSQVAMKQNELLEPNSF
# ETV5, sequence (P41161 whole entry): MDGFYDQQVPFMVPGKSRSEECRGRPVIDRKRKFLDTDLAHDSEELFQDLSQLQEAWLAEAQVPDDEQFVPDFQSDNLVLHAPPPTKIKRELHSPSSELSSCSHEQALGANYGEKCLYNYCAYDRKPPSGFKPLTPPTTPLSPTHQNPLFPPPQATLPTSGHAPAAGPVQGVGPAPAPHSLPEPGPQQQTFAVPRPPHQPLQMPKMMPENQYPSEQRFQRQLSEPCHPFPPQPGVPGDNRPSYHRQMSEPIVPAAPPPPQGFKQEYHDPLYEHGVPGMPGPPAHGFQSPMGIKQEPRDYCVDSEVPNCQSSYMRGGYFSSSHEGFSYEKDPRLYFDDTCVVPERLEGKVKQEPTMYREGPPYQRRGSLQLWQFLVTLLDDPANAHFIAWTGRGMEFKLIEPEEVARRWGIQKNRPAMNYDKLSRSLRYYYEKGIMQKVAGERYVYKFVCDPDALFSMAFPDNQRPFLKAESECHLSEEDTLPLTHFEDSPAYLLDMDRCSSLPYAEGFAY
# HSF1, sequence (Q00613 whole entry): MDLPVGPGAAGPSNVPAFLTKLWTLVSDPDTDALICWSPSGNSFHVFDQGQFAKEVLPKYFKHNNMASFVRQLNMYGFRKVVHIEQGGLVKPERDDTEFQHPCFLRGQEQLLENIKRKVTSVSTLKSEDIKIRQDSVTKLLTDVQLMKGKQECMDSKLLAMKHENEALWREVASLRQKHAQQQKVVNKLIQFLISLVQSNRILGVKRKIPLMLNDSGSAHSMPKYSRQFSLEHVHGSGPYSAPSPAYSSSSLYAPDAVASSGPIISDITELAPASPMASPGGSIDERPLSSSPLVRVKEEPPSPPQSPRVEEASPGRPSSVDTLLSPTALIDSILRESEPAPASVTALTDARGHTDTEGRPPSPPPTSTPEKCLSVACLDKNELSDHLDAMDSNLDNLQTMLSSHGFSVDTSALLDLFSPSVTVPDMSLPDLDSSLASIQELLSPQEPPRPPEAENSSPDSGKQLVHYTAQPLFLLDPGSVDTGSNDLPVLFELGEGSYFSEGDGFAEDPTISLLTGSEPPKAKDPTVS
sequence,measurement,setting,value
TCACTT,binding signal,FLI1,"1.56 fold enrichment (6-mer frequency, TF over GST control)"
same,binding signal,ELK1,"1.78 fold enrichment (6-mer frequency, TF over GST control)"
same,binding signal,GABPA,"1.52 fold enrichment (6-mer frequency, TF over GST control)"
same,binding signal,ERG,"1.8 fold enrichment (6-mer frequency, TF over GST control)"
same,binding signal,ELF1,"1.66 fold enrichment (6-mer frequency, TF over GST control)"
same,binding signal,EHF,"1.67 fold enrichment (6-mer frequency, TF over GST control)"
same,binding signal,SPI1,"2.11 fold enrichment (6-mer frequency, TF over GST control)"
same,binding signal,SPIB,"1.82 fold enrichment (6-mer frequency, TF over GST control)"
same,binding signal,ELK3,"1.69 fold enrichment (6-mer frequency, TF over GST control)"
same,binding signal,FEV,"1.99 fold enrichment (6-mer frequency, TF over GST control)"
same,binding signal,ETV5,"1.75 fold enrichment (6-mer frequency, TF over GST control)"
same,binding signal,HSF1,"1.14 fold enrichment (6-mer frequency, TF over GST control)"
same,binding signal,SPIC,"1.62 fold enrichment (6-mer frequency, TF over GST control)"
same,binding signal,ELF4,"1.74 fold enrichment (6-mer frequency, TF over GST control)"
same,binding signal,ELK4,"1.74 fold enrichment (6-mer frequency, TF over GST control)"
same,binding signal,ETV2,"1.72 fold enrichment (6-mer frequency, TF over GST control)"
same,binding signal,ELF3,"1.62 fold enrichment (6-mer frequency, TF over GST control)"
same,binding signal,CRX,"1.23 fold enrichment (6-mer frequency, TF over GST control)"
same,binding signal,ETV1,"1.67 fold enrichment (6-mer frequency, TF over GST control)"
